Test results published in PubChem BioAssay AID485297 (National Center for Advancing Translational Sciences (NCATS), 2010).
Among all 320,000 compounds or so, about 9,100 (2.8%) were called active. Another 3% or so got no clear call; they are omitted. Calls come from the whole dose curve; as a rule, active = well fitted activation curve with a large enough effect; inconclusive = small, poorly fitted or top-dose-only effect; inactive = no such curve, though single readings can be large or run the other way. For the sample, actives were picked, then their nearest neighbours and some compounds at random.

Assay: qHTS Assay for Rab9 Promoter Activators; note: nearly all actives have a fitted effect of over 60% in size; for activation, negative = inhibition: % of control where 0% means no effect
Conditions: Huh7 Rab9 promoter-luciferase reporter, luminescence, 24 h; series mostly up to 9.22 µM; activation, negative = inhibition: at the top concentration
Excerpt: NIH Chemical Genomics Center [NCGC] NIH Molecular Libraries Probe Production centers Network [MLPCN] MLPCN Grant: MH089537-01 Assay Submitter (PI): Yiannis A. Ioannou NCGC Assay Overview: Niemann Pick Type C (NPC) is a rare neurodegenerative lipidosis that is characterized by lipid storage in the endosomal/lysosomal system. Treatment modalities for this devastating disease are currently non-existent due to the severe obstacles associated with accessing the central nervous system with proteins or genes (Ioannou, 2000). We have developed a new paradigm, termed "Orphan Receptor Bypass Therapy" (ORByT), to address these disorders. This paradigm posits the existence of endogenous "suppressor" proteins whose expression can dramatically improve LSD pathogenesis. The goal is the identification/discovery of small chemical compounds that can modulate the expression of these proteins and provide a new treatment modality for these devastating disorders. One such protein whose overexpression reverses aspects of the NPC phenotype is Rab9. We have developed and optimized a cell based luciferase reporter assay in 1536 well format for the identification of up-regulators of the Rab9 promoter.
The Rab9 promoter is cloned in front of the luciferase reporter gene, therefore […] promoter activation results in luciferase expression. Frozen stock of the Rab9 promoter transfected Huh7 cells were obtained from the laboratory of Dr. Yiannis Ioannou (The Mount Sinai School of Medicine, New York, NY). Cells were propagated and maintained at NCGC in medium containing RPMI-1640 supplemented with 10% FBS, 2mM L-glutamine, and 50ug/ml penicillin/streptomycin. Cells were harvested in and plated for assays in OP-MEM I reduced-serum medium supplemented with 10% FBS. The Amplite luciferase reporter gene assay kit was purchased from ABD Bioquest and prepared/stored according to manufacturers recommendations. qHTS Assay Setup: 1.Dispensed 5ul of Huh7 cells stably expressing Rab9-luciferase at a density of 1500 cells per well 1536-well plates. 2.Incubate cells at 37C, 5% CO2, and 95% humidity for 2 hours. 3.Transferred 23nl per well of compound in DMSO solution. 4.Incubated at 37C, 5% CO2, and 95% humidity for 24 hours. 5.Dispensed 3ul per well of Amplite reagent(ABD Bioquest) per well. 6.Incubate at ambient for 10 minutes. 7.Read using the luminescence protocol on the ViewLux plate reader (Perkin Elmer).
Potency is the fitted concentration of half-maximal effect.

SMILES	activation, negative = inhibition	Potency
CN(C)C(=O)Oc1ccc2c(c1)O/C(=C\c1ccccc1)C2=O	–	1.41 µM (active)
CC(C)(C)c1ccc(OC(=O)N2CCCCC2)cc1	–	3.16 µM (active)
CC(=O)c1c(O)c(C)c(O)c(Cc2c(O)c3c(c(C(=O)/C=C/c4ccccc4)c2O)OC(C)(C)C=C3)c1O	-18.4% [at 46.1 µM] (inactive)	–
O=C(Nc1cccc(OC(=O)N2CCCCC2)c1)N1CCOCC1	1.14% (inactive)	–
c1ccc2c(c1)[I+]c1ccccc1-2	-41.2% [at 46.1 µM] (inactive)	–
CNCC[C@H](Oc1ccc(C(F)(F)F)cc1)c1ccccc1	–	inactive
CN(C)C(=O)Oc1ccc(OCc2cccc[n+]2C)cc1	-5.21% (inactive)	–
C[C@@H]1C[C@@H]2O[C@H]2/C=C\C=C\C(=O)Cc2c(Cl)c(O)cc(O)c2C(=O)O1	-40.2% (inactive)	–
CCOC(=O)c1c(-c2ccccc2)oc2ccc(OC(=O)N(C)C)cc12	1.01% (inactive)	–
CN1CCN(C(=O)COc2ccc(C(C)(C)C)cc2Br)CC1	-3.98% (inactive)	–
